Data on eleven molecules can be found in the supplement of paper PMC4022240.

± gives the standard deviation.

What all share (assay): peptide microarray binding signal (635 nm), min-max normalized on array (fraction of array maximum); higher = stronger binding
For assay [1], the target named is T1, HaloTag-ATRX ADD domain (163-292).
T1 chain: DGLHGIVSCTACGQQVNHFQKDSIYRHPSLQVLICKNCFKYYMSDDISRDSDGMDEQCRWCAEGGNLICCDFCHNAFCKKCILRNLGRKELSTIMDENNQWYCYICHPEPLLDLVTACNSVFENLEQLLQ
Summed up: (§1)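 Triplicate spots of histone 13-mer peptide–cellulose conjugates with a Cy3 tracer were printed on nitrocellulose and probed for 1 h at 4°C with biotin-labelled HaloTag reader fusions (10 nM to 1 μM) plus streptavidin-Alexa Fluor 647 or rabbit histone antibodies (1:10,000 to 1:2,000) plus anti-rabbit Alexa 647. An Axon GenePix 4000B read the 635 nm channel. Binding signal is the spot-triplicate mean intensity after min-max scaling within each library.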

Assay [2] addresses HaloTag-ING2 PHD (mouse Ing2 200-280). Summed up: as §1
Assay [3] has as its target anti-H3K4me3 antibody ab8580. Summed up: as §1
In assay [4] the target is anti-H3K9me3 antibody ab8898. Summed up: as §1
Setting [5] is: peptide region: H4 38-50, binder concentration: 1:2,000 dilution.
The mark [6] stands for this setting: peptide region: H4 38-50, binder concentration: 1:10,000 dilution.
Setting [7] is: peptide region: H4 16-28, peptide modifications: H4R19me2a, binder concentration: 1:2,000 dilution.
The mark [8] stands for this setting: peptide region: H4 16-28, peptide modifications: H4R19me2a H4K20me1, binder concentration: 1:2,000 dilution.
The mark [9] stands for this setting: peptide region: H4 16-28, peptide modifications: H4R19me2a H4K20me1, binder concentration: 1:10,000 dilution.
The mark [10] stands for this setting: peptide region: H4 16-28, peptide modifications: H4R19me2s H4K20me2, binder concentration: 1:2,000 dilution.
Setting [11] is: peptide region: H4 16-28, peptide modifications: H4R19me2s H4K20me2, binder concentration: 1:10,000 dilution.
The mark [12] stands for this setting: peptide region: H4 16-28, peptide modifications: H4R19me2s H4K20me1, binder concentration: 1:2,000 dilution.
Setting [13] is: peptide region: H4 16-28, peptide modifications: H4R19me2s H4K20me1, binder concentration: 1:10,000 dilution.
Where [14] appears, read: peptide region: H4 16-28, peptide modifications: H4R23me2s, binder concentration: 1:2,000 dilution.
The mark [15] stands for this setting: peptide region: H4 38-50, peptide modifications: H4K44me1 H4R45cit, binder concentration: 1:2,000 dilution.
The mark [16] stands for this setting: peptide region: H4 38-50, peptide modifications: H4K44me1 H4R45cit, binder concentration: 1:10,000 dilution.
Where [17] appears, read: peptide region: H4 38-50, peptide modifications: H4K44ac, binder concentration: 1:2,000 dilution.
Where [18] appears, read: peptide region: H4 38-50, peptide modifications: H4K44ac, binder concentration: 1:10,000 dilution.
Where [19] appears, read: peptide region: H4 16-28, peptide modifications: H4R23cit, binder concentration: 1:2,000 dilution.
Where [20] appears, read: peptide region: H4 16-28, peptide modifications: H4R23cit, binder concentration: 1:10,000 dilution.
The mark [21] stands for this setting: peptide region: H4 16-28, peptide modifications: H4R23me2a, binder concentration: 1:2,000 dilution.
[22] abbreviates: peptide region: H4 16-28, peptide modifications: H4R19me2s H4K20me3, binder concentration: 1:2,000 dilution.
The mark [23] stands for this setting: peptide region: H4 16-28, peptide modifications: H4R19me2s H4K20me3, binder concentration: 1:10,000 dilution.

As for ARRGGVKRISGLI [H4 38-50 A R R G G V K R I S G L I], the “peptide microarray binding signal” value in assay [1] (peptide region: H4 38-50, binder concentration: 50 nM) was found to be 0.00398 ± 0.00022; in assay [1] (peptide region: H4 38-50, binder concentration: 500 nM) it was 0.00614 ± 6.4e-05; in assay [2] (peptide region: H4 38-50, binder concentration: 10 nM) it was 0.003641 ± 3.4e-05; in assay [2] (peptide region: H4 38-50, binder concentration: 100 nM), 0.0105 ± 0.00039; in assay [3] (setting [5]), 0.000434 ± 8.7e-06; in assay [3] (setting [6]), 0.000913. Also, the results for the “peptide microarray binding signal” value in assay [4] (setting [5]) and in assay [4] (setting [6]) were 0.000151 ± 1.6e-06 and 0.000634 ± 1.2e-05, respectively.

Turning to KRHRKVLRDNIQG [H4 16-28 K R H Rme2a K V L R D N I Q G], the “peptide microarray binding signal” value came out at 4.76e-05 ± 5.2e-07 in assay [1] (peptide region: H4 16-28, peptide modifications: H4R19me2a, binder concentration: 500 nM); 0.000213 ± 2.5e-06 in assay [2] (peptide region: H4 16-28, peptide modifications: H4R19me2a, binder concentration: 100 nM); 5.66e-05 in assay [3] (setting [7]); 1.51e-05 ± 1.7e-07 in assay [4] (setting [7]).

Regarding KRHRKVLRDNIQG [H4 16-28 K R H Rme2a Kme V L R D N I Q G], the “peptide microarray binding signal” value came out at 0.00382 ± 5.3e-05 in assay [1] (peptide region: H4 16-28, peptide modifications: H4R19me2a H4K20me1, binder concentration: 50 nM); 0.008 ± 0.00032 in assay [1] (peptide region: H4 16-28, peptide modifications: H4R19me2a H4K20me1, binder concentration: 500 nM); 0.00782 ± 0.00021 in assay [2] (peptide region: H4 16-28, peptide modifications: H4R19me2a H4K20me1, binder concentration: 10 nM); 0.0127 ± 0.0032 in assay [2] (peptide region: H4 16-28, peptide modifications: H4R19me2a H4K20me1, binder concentration: 100 nM); 0.0308 ± 0.032 in assay [3] (setting [8]); 0.00188 ± 8.8e-05 in assay [3] (setting [9]). Also, the figures for the “peptide microarray binding signal” value in assay [4] (setting [8]) and in assay [4] (setting [9]) were 0.000966 ± 4.1e-05 and 0.0015 ± 4.4e-05, respectively.

As to KRHRKVLRDNIQG [H4 16-28 K R H Rme2s Kme2 V L R D N I Q G], the “peptide microarray binding signal” value in assay [1] (peptide region: H4 16-28, peptide modifications: H4R19me2s H4K20me2, binder concentration: 50 nM) came out at 0.003511 ± 2.9e-05; in assay [1] (peptide region: H4 16-28, peptide modifications: H4R19me2s H4K20me2, binder concentration: 500 nM), 0.00548 ± 0.00047; in assay [2] (peptide region: H4 16-28, peptide modifications: H4R19me2s H4K20me2, binder concentration: 10 nM), 0.00937 ± 0.00061; in assay [2] (peptide region: H4 16-28, peptide modifications: H4R19me2s H4K20me2, binder concentration: 100 nM), 0.0138 ± 0.0027; in assay [3] (setting [10]) it was 0.00208 ± 0.0003; in assay [3] (setting [11]), 0.00325 ± 0.00014. The “peptide microarray binding signal” value in assay [4] (setting [10]) turned out to be 0.000966 ± 0.00022; in assay [4] (setting [11]), 0.00225 ± 0.00011.

For KRHRKVLRDNIQG [H4 16-28 K R H Rme2s Kme V L R D N I Q G], the “peptide microarray binding signal” value is 0.00379 ± 5.5e-05 in assay [1] (peptide region: H4 16-28, peptide modifications: H4R19me2s H4K20me1, binder concentration: 50 nM); 0.00586 ± 0.00025 in assay [1] (peptide region: H4 16-28, peptide modifications: H4R19me2s H4K20me1, binder concentration: 500 nM); 0.0101 ± 0.00023 in assay [2] (peptide region: H4 16-28, peptide modifications: H4R19me2s H4K20me1, binder concentration: 10 nM); 0.0192 ± 0.00073 in assay [2] (peptide region: H4 16-28, peptide modifications: H4R19me2s H4K20me1, binder concentration: 100 nM); 0.0013 ± 1.8e-05 in assay [3] (setting [12]); 0.002568 ± 2.3e-05 in assay [3] (setting [13]). Further, the “peptide microarray binding signal” value stood at 0.000831 ± 4.3e-05 in assay [4] (setting [12]) and 0.001614 ± 1.6e-05 in assay [4] (setting [13]).

In the case of KRHRKVLRDNIQG [H4 16-28 K R H R K V L Rme2s D N I Q G], the “peptide microarray binding signal” value in assay [1] (peptide region: H4 16-28, peptide modifications: H4R23me2s, binder concentration: 500 nM) came to 0.000333 ± 1.9e-05; in assay [2] (peptide region: H4 16-28, peptide modifications: H4R23me2s, binder concentration: 100 nM), 0.000354 ± 1.5e-05; in assay [3] (setting [14]) it was 0.000849 ± 0.00028; in assay [4] (setting [14]), 1.51e-05 ± 1.7e-07.

As to ARRGGVKRISGLI [H4 38-50 A R R G G V Kme Rcit I S G L I], the “peptide microarray binding signal” value came to 0.00502 ± 0.00054 in assay [1] (peptide region: H4 38-50, peptide modifications: H4K44me1 H4R45cit, binder concentration: 50 nM); 0.0041 ± 5.8e-05 in assay [1] (peptide region: H4 38-50, peptide modifications: H4K44me1 H4R45cit, binder concentration: 500 nM); 0.00603 ± 0.00023 in assay [2] (peptide region: H4 38-50, peptide modifications: H4K44me1 H4R45cit, binder concentration: 10 nM); 0.00652 ± 0.0007 in assay [2] (peptide region: H4 38-50, peptide modifications: H4K44me1 H4R45cit, binder concentration: 100 nM); 0.00106 ± 0.00014 in assay [3] (setting [15]); 0.0016 ± 2.7e-05 in assay [3] (setting [16]). The entries for the “peptide microarray binding signal” value in assay [4] (setting [15]) and in assay [4] (setting [16]) were 0.00074 ± 1.7e-05 and 0.00133 ± 2.3e-05, respectively.

In the case of ARRGGVKRISGLI [H4 38-50 A R R G G V Kac R I S G L I], the “peptide microarray binding signal” value was found to be 0.00298 ± 0.00042 in assay [1] (peptide region: H4 38-50, peptide modifications: H4K44ac, binder concentration: 50 nM); 0.002238 ± 1.9e-05 in assay [1] (peptide region: H4 38-50, peptide modifications: H4K44ac, binder concentration: 500 nM); 0.00477 ± 0.00013 in assay [2] (peptide region: H4 38-50, peptide modifications: H4K44ac, binder concentration: 10 nM); 0.00751 ± 0.00045 in assay [2] (peptide region: H4 38-50, peptide modifications: H4K44ac, binder concentration: 100 nM); 0.00347 ± 0.0006 in assay [3] (setting [17]); 0.00251 ± 5.9e-05 in assay [3] (setting [18]). For the same molecule, the “peptide microarray binding signal” value in assay [4] (setting [17]) came out at 0.00142 ± 3.6e-05; in assay [4] (setting [18]) it was 0.00138 ± 4.9e-05.

With KRHRKVLRDNIQG [H4 16-28 K R H R K V L Rcit D N I Q G], the “peptide microarray binding signal” value in assay [1] (peptide region: H4 16-28, peptide modifications: H4R23cit, binder concentration: 50 nM) amounted to 0.00241 ± 3.7e-05; in assay [1] (peptide region: H4 16-28, peptide modifications: H4R23cit, binder concentration: 500 nM), 0.00457 ± 0.00023; in assay [2] (peptide region: H4 16-28, peptide modifications: H4R23cit, binder concentration: 10 nM), 0.00597 ± 0.00064; in assay [2] (peptide region: H4 16-28, peptide modifications: H4R23cit, binder concentration: 100 nM), 0.00291 ± 0.00024; in assay [3] (setting [19]), 0.000925 ± 1.6e-05; in assay [3] (setting [20]) it was 0.002 ± 0.00019. The “peptide microarray binding signal” value came out at 0.000544 ± 6.6e-05 in assay [4] (setting [19]) and 0.00115 in assay [4] (setting [20]).

For the molecule KRHRKVLRDNIQG [H4 16-28 K R H R K V L Rme2a D N I Q G], the “peptide microarray binding signal” value is 0.0285 ± 0.039 in assay [1] (peptide region: H4 16-28, peptide modifications: H4R23me2a, binder concentration: 500 nM); 0.000425 ± 4.9e-06 in assay [2] (peptide region: H4 16-28, peptide modifications: H4R23me2a, binder concentration: 100 nM); 7.55e-05 ± 8.5e-07 in assay [3] (setting [21]); 0 in assay [4] (setting [21]).

KRHRKVLRDNIQG [H4 16-28 K R H Rme2s Kme3 V L R D N I Q G]: the “peptide microarray binding signal” value in assay [1] (peptide region: H4 16-28, peptide modifications: H4R19me2s H4K20me3, binder concentration: 50 nM) is 0.006019 ± 4.1e-05; in assay [1] (peptide region: H4 16-28, peptide modifications: H4R19me2s H4K20me3, binder concentration: 500 nM), 0.00524 ± 0.00012; in assay [2] (peptide region: H4 16-28, peptide modifications: H4R19me2s H4K20me3, binder concentration: 10 nM) it was 0.01444 ± 0.00013; in assay [2] (peptide region: H4 16-28, peptide modifications: H4R19me2s H4K20me3, binder concentration: 100 nM), 0.0125 ± 0.00075; in assay [3] (setting [22]), 0.0051 ± 0.00088; in assay [3] (setting [23]), 0.00451 ± 0.0013. Also, the “peptide microarray binding signal” value in assay [4] (setting [22]) came to 0.00438 ± 0.0021; in assay [4] (setting [23]), 0.00663 ± 0.00022.
